PubChem BioAssay (NCATS)
Records with an inconclusive call do not appear. The source made the active and inactive calls. Unless noted, calls come from the whole dose curve; as a rule, active = well fitted curve in the direction sought with a large enough effect; inconclusive = small, poorly fitted or top-dose-only effect, or another doubt; inactive = no such curve, though single readings can be large; an effect the other way counts as inactive or inconclusive.

How the values were obtained:
[1] = qHTS profiling of the MIPE4 collection as inhibitors of Plasmodium falciparum (3D7) proliferation (AID 743344; call rule not given here;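 note: scaled between DMSO vehicle wells and 0.29 µM artemisinin as full inhibition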); details: P. falciparum 3D7 in erythrocytes, SYBR Green DNA fluorescence, 72 h; at 28.5 µM
In short: (§1)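 Erythrocytes infected with P. falciparum (0.3% parasitemia, 2.5% hematocrit) incubated with compounds 72 h at 37 C, 5% CO2. Lysis with saponin/Triton buffer containing SYBR Green I, overnight at room temperature in the dark; DNA fluorescence (485/535 nm) normalised to 0.29 uM artemisinin and DMSO.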

[2] = qHTS profiling of the MIPE4 collection as inhibitors of Plasmodium falciparum (DD2) proliferation (AID 743345; call rule not given here); details: P. falciparum Dd2 in erythrocytes, SYBR Green DNA, 72 h; at 28.5 µM
In short: as §1

[3] = qHTS profiling of the MIPE4 collection as inhibitors of Plasmodium falciparum (DD2) proliferation (Rep 2) (AID 743346; call rule not given here); details: P. falciparum Dd2 in erythrocytes, SYBR Green DNA, 72 h; at 28.5 µM
In short: as §1

[4] = qHTS profiling of the MIPE4 collection as inhibitors of Plasmodium falciparum (HB3) proliferation (AID 743347; call rule not given here;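 note: plate controls were DMSO vehicle wells for no effect and artemisinin wells for full effect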); details: P. falciparum HB3 in erythrocytes, SYBR Green DNA, 72 h; at 28.5 µM
In short: as §1

[5] = target: DNA dC->dU-editing enzyme APOBEC-3G (Homo sapiens) (UniProt Q9HC16); test: qHTS for inhibitors of Vif-A3G interactions: Validation (AID 588379); note: 0% is about no effect
In short: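 HeLa cells stably expressing Vif and A3G-eYFP, 700 cells/well, incubated overnight at 37 deg C, then exposed to compound overnight at 37 deg C. Inhibition of Vif-mediated degradation read as increased yellow fluorescence (Ex 488/Em 500-530) by laser-scanning cytometry.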

[6] = qHTS assay for small molecule agonists of the antioxidant response element (ARE) signaling pathway measured by Nrf2-dependant transcriptional activity - cell viability counter screen (AID 720653; active = well fitted curve in the direction sought with a large enough effect in the repeat runs; an effect the other way counts as inactive or inconclusive; note: % is set by controls: 0 for no effect and ±100 for the full control effect); details: ARE-bla HepG2 viability, CellTiter-Glo ATP luminescence, 16 h; max response: stronger effect = lower value
In short: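 ARE-bla HepG2 cells (2,000/well) rested 5 hrs at 37C/5% CO2, then exposed to compounds in DMSO for 16 hrs. Viability was read in the same wells as intracellular ATP by luminescence, 30 min at room temperature after reagent addition.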

[7] = Cell Viability - Hek293 (AID 427;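 active = compounds whose dose-response curve shows a full or clear partial loss of cell viability, called from curve shape rather than a numeric limit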;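 note: potency is the fitted concentration of half-maximal effect; cells exposed to compound for 40 hours at 37 °C before reading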); details: qHTS
In short: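 Luminescent ATP read-out (CellTiter-Glo, 20 min RT) after 40 hr compound exposure at 37 °C in complete medium. Signal normalized to DMSO (basal) and 100 uM tamoxifen (100% inhibition); concentration-response fitted with the standard Hill equation to give AC50.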

[8] = Cell Viability - MRC5 (AID 434; calls by dose curve;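 note: potency is the fitted concentration of half-maximal effect; potency reflects cytotoxicity seen as loss of intracellular ATP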); details: MRC5 lung fibroblast viability, qHTS
In short: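 MRC5 normal human lung fibroblasts (1500/well) were treated with compounds for 40 hr at 37 °C in complete medium, and viable cells were measured as intracellular ATP by CellTiter-Glo luminescence. AC50 came from Hill fits, normalized to DMSO and 100 uM tamoxifen.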

[9] = MultiTox-Fluor Cytotoxicity Assay - LYMP1-002 - Dead Cells (AID 960);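 note: 0% = DMSO and 100% = tetraoctylammonium bromide; nearly all actives have a fitted effect of over 60% in size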
In short: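 Human lymphoblastoid cells (LYMP1-002), 2500/well in complete medium, were exposed to compounds for 16 hr at 37 C. Dead-cell protease activity was read as bis-AAF-R110 fluorescence (Ex/Em 485/520), normalized to DMSO and 15 uM tetraoctylammonium bromide; AC50 from Hill fits.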

[10] = Cell Viability - LYMP2-012 (AID 982);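 note: cellular ATP by luciferase luminescence where a drop means cytotoxicity; cells exposed to compound for one day before reading; 0% = DMSO only and full loss = 92 µM tetraoctylammonium bromide; nearly all actives have a fitted effect of over 55% in size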
[11] = Cell Viability - LYMP2-014 (AID 983);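 note: series mostly up to about 92 µM; plate controls were DMSO only for no effect and 92 µM tetraoctylammonium bromide for full effect; nearly all actives have a fitted effect of over 50% in size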
In short: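 Human lymphoblastoid cells (2500/well) were pre-incubated 5 hr at 37 C, then exposed to compounds in complete medium for 24 hr at 37 C. Intracellular ATP was read by CellTiter-Glo luminescence after 30 min at room temperature; AC50 from Hill fits.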

[12] = Cell Viability - LYMP2-016 (AID 984); note: % is set by controls: 0 for no effect and ±100 for the full control effect; nearly all actives have a fitted effect of over 55% in size
In short: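 Concentration-dependent ATP depletion measured in LYMP2-016 lymphoblastoid cells, 24 h, 37 C; luciferase-based luminescent detection; Hill-equation AC50.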

[13] = Cell Viability - LYMP2-018 (AID 985);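 note: compound exposure lasted 24 hr at 37 °C; plate controls were DMSO only for no effect and tetraoctylammonium bromide at 92 µM for full effect; nearly all actives have a fitted effect of over 50% in size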
In short: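 Human lymphoblastoid cells (2500/well) were pre-incubated 5 hr at 37 C, then exposed to compounds for 24 hr at 37 C in complete medium. Viability was read as intracellular ATP by CellTiter-Glo luminescence; AC50 values came from Hill-equation fits.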

[14] = Cell Viability - LYMP2-020 (AID 986);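 note: series mostly up to about 92 µM; plate controls were DMSO only for no effect and tetraoctylammonium bromide at 92 µM for full effect; nearly all actives have a fitted effect of over 55% in size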
In short: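 Human lymphoblastoid cells, 2500/well, were pre-incubated 5 hr at 37 C, then exposed to compounds for 24 hr at 37 C in complete medium. Intracellular ATP was read by CellTiter-Glo luminescence, and AC50 was derived by Hill fitting of concentration-response data.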

[15] = Cell Viability - LYMP2-022 (AID 987);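 note: 0% = DMSO alone and full effect = tetraoctylammonium bromide at 92 µM; nearly all actives have a fitted effect of over 55% in size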
In short: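 Human lymphoblastoid cells, 2500/well, preincubated 5 hr at 37 C, then exposed to compounds over a concentration range for 24 hr at 37 C in complete medium. Viability read as intracellular ATP by CellTiter-Glo luminescence after 30 min at room temperature; AC50 from Hill fits.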

[16] = Cell Viability - LYMP2-024 (AID 988);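 note: plate controls were DMSO only for no effect and 92 µM tetraoctylammonium bromide for full effect; nearly all actives have a fitted effect of over 60% in size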
In short: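 Human lymphoblastoid cells (2500/well) in complete medium were preincubated 5 hr at 37 C, then exposed to compounds for 24 hr at 37 C. Intracellular ATP was read by CellTiter-Glo luminescence; AC50 from Hill-equation fits of concentration-response data.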

[17] = Cell Viability - LYMP2-026 (AID 989); note: % is set by controls: 0 for no effect and ±100 for the full control effect; nearly all actives have a fitted effect of over 50% in size
In short: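 Human lymphoblastoid cells (2500/well) in complete medium were preincubated 5 hr at 37 C, then exposed to compounds for 24 hr at 37 C. Cellular ATP was read by CellTiter-Glo luminescence; AC50 from Hill-equation fits of concentration-response data.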

[18] = Cell Viability - LYMP1-002 - Assay at 24 hr (AID 993); note: % is set by controls: 0 for no effect and ±100 for the full control effect
In short: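 Human lymphoblastoid LYMP1-002 cells, 2500/well in complete medium, were treated with compounds for 24 h at 37 C; intracellular ATP was read by CellTiter-Glo luminescence. AC50 values came from Hill-equation fits of qHTS concentration-response data.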

[19] = Cell Viability - LYMP1-002 - Assay at 40 hr (AID 994);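 note: 0% = DMSO only and full inhibition = 92 µM tetraoctylammonium bromide; nearly all actives have a fitted effect of over 60% in size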
In short: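 Human lymphoblastoid cells, 2500/well in complete medium, were preincubated 5 hr at 37 C, then exposed to compounds for 40 hr at 37 C. Intracellular ATP was read by CellTiter-Glo luminescence after 30 min at room temperature; AC50 from Hill-equation fits.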

[20] = target: Androgen receptor (Homo sapiens) (UniProt P10275); test: qHTS assay for small molecule antagonists of androgen receptor signaling (AID 588516; active = well fitted curve in the direction sought with a large enough effect in the signal ratio, with a control signal flat, not every such curve was filed as active; the % refers to the signal ratio; note: % is set by controls: 0 for no effect and ±100 for the full control effect)
In short: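 Compounds tested in titration against 10 nM R1881 in AR-responsive bla reporter HEK 293 cells; CCF4 fluorescence (460/530 nm) after 16 h exposure gave IC50 and efficacy.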

Chain of Androgen receptor (Homo sapiens) (P10275 whole entry, looked up): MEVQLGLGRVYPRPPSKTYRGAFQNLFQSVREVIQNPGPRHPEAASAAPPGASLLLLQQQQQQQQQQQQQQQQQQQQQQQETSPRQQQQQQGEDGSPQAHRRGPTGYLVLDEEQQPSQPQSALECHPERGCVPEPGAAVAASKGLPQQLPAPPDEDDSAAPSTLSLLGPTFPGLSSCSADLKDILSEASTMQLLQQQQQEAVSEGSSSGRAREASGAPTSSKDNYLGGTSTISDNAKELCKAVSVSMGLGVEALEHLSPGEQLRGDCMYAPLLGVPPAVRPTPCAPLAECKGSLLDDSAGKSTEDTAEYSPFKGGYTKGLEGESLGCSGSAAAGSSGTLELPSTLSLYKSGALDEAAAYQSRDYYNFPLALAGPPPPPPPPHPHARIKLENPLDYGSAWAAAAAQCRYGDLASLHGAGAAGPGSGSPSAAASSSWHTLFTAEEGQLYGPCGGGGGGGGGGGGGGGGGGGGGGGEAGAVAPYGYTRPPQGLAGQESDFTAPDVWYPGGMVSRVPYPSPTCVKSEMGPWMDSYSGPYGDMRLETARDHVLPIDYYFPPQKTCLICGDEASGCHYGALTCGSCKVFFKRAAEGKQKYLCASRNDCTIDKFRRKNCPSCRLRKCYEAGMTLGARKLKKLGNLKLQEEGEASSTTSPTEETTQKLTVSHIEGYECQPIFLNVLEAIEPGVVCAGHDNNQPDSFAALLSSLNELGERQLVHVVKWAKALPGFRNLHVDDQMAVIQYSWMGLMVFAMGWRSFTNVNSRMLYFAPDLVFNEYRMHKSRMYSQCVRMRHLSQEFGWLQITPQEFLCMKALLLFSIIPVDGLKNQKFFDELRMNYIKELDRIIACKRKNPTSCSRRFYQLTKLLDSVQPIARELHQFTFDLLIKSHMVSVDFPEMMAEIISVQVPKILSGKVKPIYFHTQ
Chain of DNA dC->dU-editing enzyme APOBEC-3G (Homo sapiens) (Q9HC16 whole entry, looked up): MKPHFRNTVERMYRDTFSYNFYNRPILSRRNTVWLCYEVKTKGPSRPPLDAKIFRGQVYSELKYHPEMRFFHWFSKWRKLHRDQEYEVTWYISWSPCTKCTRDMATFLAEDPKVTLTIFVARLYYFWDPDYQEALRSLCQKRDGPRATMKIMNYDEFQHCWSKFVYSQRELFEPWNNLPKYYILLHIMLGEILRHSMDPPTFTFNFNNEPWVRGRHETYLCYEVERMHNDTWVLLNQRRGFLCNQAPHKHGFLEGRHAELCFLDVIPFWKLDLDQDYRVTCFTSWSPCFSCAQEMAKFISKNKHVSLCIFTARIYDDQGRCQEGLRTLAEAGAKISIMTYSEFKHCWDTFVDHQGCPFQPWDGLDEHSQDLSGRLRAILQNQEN

CCCCCCCCCCCCCCCCn1cc[n+](Cc2ccccc2)c1C
8.98%: parasite growth, % of control (lower = inhibition) [3]
6.21%: parasite growth remaining, % of DMSO control (lower = more inhibition) [2]
5.58%: parasite growth, % of DMSO control [1]
5.99%: growth, % of control [4]

O=c1ccc2cc3ccoc3cc2o1
inactive: outcome [5]

O=C(O)CCCCCCCCC(=O)O
inactive: max response [6] -1.89%

O=C(/C=C/c1ccc(O)c(O)c1)O[C@@H](C(=O)O)[C@@H](OC(=O)/C=C/c1ccc(O)c(O)c1)C(=O)O
inactive: Potency [7] > 92 µM | Potency [8] > 92 µM | Potency [9] | Potency [10] | Potency [11] | Potency [12] | Potency [13] | Potency [14] | Potency [15] | Potency [16] | Potency [17] | Potency [18] | Potency [19]

O=C(Nc1ccccc1)c1ccccc1O
inactive: outcome [20]

CC12CCC(CC1=O)C2(C)C (stereo not given)
inactive: Potency [10] | Potency [11] | Potency [12] | Potency [13] | Potency [14] | Potency [15] | Potency [16] | Potency [17] | Potency [18] | Potency [19]
